Assay [1] in a line: viability loss in pontine glioma line – cell-based, SU-DIPG-XVII, MIPE5.0, CellTiter-Glo, qHTS, dose response (AID 1347060).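 For AC50: cells exposed to compound for 48 hours before viability readout.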 The following applies: CellTiter-Glo ATP luminescence. (In general: ATP-based viability assays read luminescence as a measure of living cells.)
A short description of assay [2]: viability loss in pontine glioma line – cell-based, SU-DIPG-XXV, MIPE5.0, CellTiter-Glo, qHTS, dose response (AID 1347065).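 Note: cells exposed to compound for 48 hours before ATP readout.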 The settings on record: CellTiter-Glo ATP luminescence.
Assay [3] is described as follows: growth inhibition of DIPG cells – cell-based, MIPE5.0 library, qHTS (AID 1347068; cut-off not given, nearly all actives have IC50 up to about 30 µM;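 for IC50: cells exposed to compound for 48 hours before viability readout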). The settings on record: SU-DIPG-XXV viability.
The nature of assay [4]: viability loss with induced miR-34 in A549 – imaging, A549 dox-inducible miR-34, nuclei and caspase counts, primary screen (AID 1347080;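 active = compounds whose cell count with miR-34 switched on is under 0.7 times the count with it off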). The following applies: A549 miR-34 inducible, Hoechst nuclei count, 48 h.
Assay [5] is described as follows: MELAS cybrid and Rieske KO viability enhancers – cell-based, MELAS cybrids, Rieske KO mouse fibroblasts, CellTiter-Glo, primary screen (AID 1508586;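 active = mean z-score across replicates of 1.96 or higher in either the MELAS or the Rieske mutant cell line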;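 note: z relative to plate mean and SD of compound and empty wells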). The following applies: low glucose.
Assay [6] can be described thus: JHH-DIPG-1 glioma cell viability, MIPE5.0 library, CellTiter-Glo luminescence, qHTS (AID 1347067).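 Note: cells exposed to compound for 48 hours before readout.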 The following applies: JHH-DIPG-1 glioma viability, CellTiter-Glo ATP luminescence.
Assay [7] is described as follows: drug combination growth inhibition, ovarian cancer – cell-based, oncology-focused library, rucaparib conditional, profiling panel (AID 1508598;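 active = normalized viability below 100% at a tested concentration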). The following applies: patient-derived ovarian cancer cells, CellTiter-Glo viability, 144 h, stronger effect = lower value.
A short description of assay [8]: P. berghei load reduction in hepatocytes – cell-based, HepG2, luciferase luminescence, HepG2 viability, primary screen (AID 624349; in the data active = parasite load remaining mostly below about 12%, no sharp cut-off; inactive = mostly above about 10%;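 note: 100% = mean of DMSO negative control wells on the same plate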). The settings on record: P. berghei liver stage in HepG2, luciferase luminescence, concentration not given here; parasite load remaining: stronger effect = lower value; viability: measured here: HepG2 viability without parasites.
Where [9] appears, read: stronger effect = lower value, cell number ratio, induced over uninduced.
[10] abbreviates: measured here: relative caspase fold change +Dox/-Dox.
The mark [11] stands for this setting: measured here: total cells with miR-34 induction, stronger effect = lower value.
[12] abbreviates: measured here: total cells without miR-34 induction.
[13] abbreviates: MELAS cybrid survival, CellTiter-Glo 48 h, stronger effect = higher value.
The mark [14] stands for this setting: Rieske KO mouse fibroblast survival, CellTiter-Glo 72 h.

Results filed as inconclusive are left out. Activity calls are given as the source filed them. Unless noted, no cut-off is given here; in the data, nearly all actives have AC50 up to about 26 µM.

As a reminder, the AC50 is the concentration giving half of the maximal activity seen. The IC50 is the concentration that gives 50% inhibition. Consider `CCNCCS(=O)(=O)NC[C@@]1(c2ccccc2)SC(NC(=O)C(C)(C)C)=NN1C(=O)C(C)(C)C`, for which the values for the AC50 in assay [1] and in assay [2] were 0.00742 µM (active) and 0.00468 µM (active), respectively. Also, in assay [3], the half-inhibitory concentration (IC50) is 0.00296 µM (active).
As for `CC(Nc1ncnc2nc[nH]c12)c1cc2cccc(Cl)c2c(=O)n1-c1ccccc1` (centres undefined), the AC50 in assay [1] and in assay [2] was 18.6 µM (active) throughout. Moreover, the fold change was 0.872 (inactive) in assay [4] (setting [9]) and 0.835 in assay [4] (setting [10]). Besides, the figures for the cell count in assay [4] (setting [11]) and in assay [4] (setting [12]) were 6590 and 7550, respectively. Also, the figures for the z-score in assay [5] (setting [13]) and in assay [5] (setting [14]) were -0.147 (inactive) and -0.173, respectively.
`CC#C[C@@H](CC(=O)O)c1ccc(OCc2cccc(-c3ccc(C(F)(F)F)cc3)c2)cc1`: the call in assay [1], in assay [6] and in assay [3] was inactive.
As to `COc1cccc(Nc2ncnn3ccc(CN4CC[C@@H](N)[C@H](O)C4)c23)c1`, the AC50 in assay [1] is 14.8 µM (active). For the same compound, the compound was called inactive in assay [6] and in assay [3].
On to `CC(=O)C1CCC2C3CCC4=CC(=O)CCC4(C)C3CCC12C` (centres undefined), for which the call in assay [1], in assay [6] and in assay [3] was inactive.
Consider `CC[C@@]1(O)C(=O)OCc2c1cc1n(c2=O)Cc2c-1nc1ccccc1c2CCNC(C)C`, for which, in assay [1], the AC50 is 0.00742 µM (active). The result in assay [3] was inactive.
For `COCCOC(=O)N1CCN(S(=O)(=O)c2cc(F)c(Oc3ccc(Cl)cc3)c(F)c2)C(C(=O)NO)C1` (centres undefined), the call in assay [1] was inactive. The AC50 in assay [6] was 16.6 µM (active). In addition, in assay [3], the IC50 was 20.9 µM (active).
Regarding `O=C(O)CCNc1cc(N2CCc3ccccc3CC2)nc(-c2cccnc2)n1`, the compound was called inactive in assay [1], in assay [6] and in assay [3].
For `NC(=O)c1cc(F)cc2c1C(=O)N(C1CCN(C3CCC(F)(F)CC3)CC1)C2`, the compound was classed as inactive in assay [1], in assay [6] and in assay [3].
Turning to `CN(C)CCN1C(=O)c2cccc3cc(NC(N)=O)cc(c23)C1=O`, the AC50 in assay [1] is 18.6 µM (active). Moreover, the outcome in assay [3] was inactive.
For the compound `Cc1onc(-c2ccc(F)cc2)c1COc1ccc(C(=O)N2CCS(=O)(=O)CC2)cn1`, the compound was called inactive in assay [1], in assay [6] and in assay [3].
In the case of `CSc1ccc(C(=O)/C=C/c2cc(C)c(OC(C)(C)C(=O)O)c(C)c2)cc1`, the compound was called inactive in assay [1] and in assay [3].
For `CCn1c(N)c(C(=O)NC)c(=O)c2ccc(C#CC(C)(O)COC)nc21` (centres undefined), the AC50 in assay [1] is 20.9 µM (active). In addition, the call in assay [6] and in assay [3] was inactive.
As for `COc1ccc(Cl)c(Nc2ncnc3cc(OCC4CCN(C)CC4)c(OC)cc23)c1`, the AC50 is 3.72 µM (active) in assay [1] and 20.9 µM (active) in assay [6]. Also, the compound was called inactive in assay [3].
`CN1C[C@@H]2c3ccccc3Oc3ccc(Cl)cc3[C@H]2C1`: the call in assay [1], in assay [6] and in assay [3] was inactive. In addition, the fold change is 0.885 (inactive) in assay [4] (setting [9]) and 1.23 in assay [4] (setting [10]). Also, the cell count in assay [4] (setting [11]) is 6350; in assay [4] (setting [12]), 7170. Further, the z-score is -0.348 (inactive) in assay [5] (setting [13]) and 0.514 in assay [5] (setting [14]).
Regarding `Cn1ncnc1[C@H]1c2n[nH]c(=O)c3cc(F)cc(c23)N[C@@H]1c1ccc(F)cc1`, in assay [1], the AC50 was 0.742 µM (active). The outcome in assay [6] and in assay [3] was inactive.
As for `CCCOc1ccc(CCc2nc3cc(-c4c(C)noc4C)ccc3n2CCN2CCOCC2)cc1`, the outcome in assay [1] and in assay [3] was inactive. The AC50 in assay [6] is 20.9 µM (active).
As for `CC[C@H](C)[C@@H]([C@@H](CC(=O)N1CCC[C@H]1[C@H](OC)[C@@H](C)C(=O)N[C@@H](Cc1ccccc1)c1nccs1)OC)N(C)C(=O)[C@@H](NC(=O)[C@H](C(C)C)N(C)C)C(C)C`, in assay [1], the outcome was inactive. The IC50 in assay [3] is 0.00417 µM (active).
For the compound `COc1cc2c3c(n(CCCN4CCOCC4)c(=O)c2cc1OC)-c1cc2c(cc1C3=O)OCO2`, the AC50 was 0.0417 µM (active) in assay [1] and 8.33 µM (active) in assay [6]. Also, the call in assay [3] was inactive.
The like results for `NS(=O)(=O)c1ccc(Cc2c(-c3cccc(-c4ccccc4)c3)nn(-c3nc(C(=O)O)cs3)c2CC2CC2)cc1` were, in that order, 23.5 µM (active), 20.9 µM (active) and “inactive”.
The term viability denotes a read-out of living cells in per cent, often relative to untreated cells. As for `Cc1cc(CS(=O)(=O)c2ccccc2)cc(OCc2ccc(CN3CCC[C@@H]3CO)cc2)c1`, in assay [1], the AC50 was 26.3 µM (active). The call in assay [6] and in assay [3] was inactive. In addition, the viability was 111% (inactive) in assay [7] (at 0.000305 µM, OCI-C5x cells, with rucaparib 10 µM, 100% = cells with rucaparib alone); 109% (inactive) in assay [7] (at 0.000305 µM, OCI-C5x cells, without rucaparib); 97% (active) in assay [7] (at 0.000305 µM, OCI-P5x cells, with rucaparib 20 µM, 100% = cells with rucaparib alone); 106% (inactive) in assay [7] (at 0.000305 µM, OCI-P5x cells, without rucaparib); 113% (inactive) in assay [7] (at 0.00122 µM, OCI-C5x cells, with rucaparib 10 µM, 100% = cells with rucaparib alone); 120% (inactive) in assay [7] (at 0.00122 µM, OCI-C5x cells, without rucaparib). For the same compound, the viability in assay [7] (at 0.00122 µM, OCI-P5x cells, with rucaparib 20 µM, 100% = cells with rucaparib alone) is 103% (inactive); in assay [7] (at 0.00122 µM, OCI-P5x cells, without rucaparib) it was 108% (inactive); in assay [7] (at 0.00488 µM, OCI-C5x cells, with rucaparib 10 µM, 100% = cells with rucaparib alone) it was 111% (inactive); in assay [7] (at 0.00488 µM, OCI-C5x cells, without rucaparib), 127% (inactive); in assay [7] (at 0.00488 µM, OCI-P5x cells, with rucaparib 20 µM, 100% = cells with rucaparib alone), 99.4% (active); in assay [7] (at 0.00488 µM, OCI-P5x cells, without rucaparib), 107% (inactive). Further, the viability was 116% (inactive) in assay [7] (at 0.0195 µM, OCI-C5x cells, with rucaparib 10 µM, 100% = cells with rucaparib alone); 116% (inactive) in assay [7] (at 0.0195 µM, OCI-C5x cells, without rucaparib); 107% (inactive) in assay [7] (at 0.0195 µM, OCI-P5x cells, with rucaparib 20 µM, 100% = cells with rucaparib alone); 103% (inactive) in assay [7] (at 0.0195 µM, OCI-P5x cells, without rucaparib); 123% (inactive) in assay [7] (at 0.0781 µM, OCI-C5x cells, with rucaparib 10 µM, 100% = cells with rucaparib alone); 125% (inactive) in assay [7] (at 0.0781 µM, OCI-C5x cells, without rucaparib). Besides, the viability in assay [7] (at 0.0781 µM, OCI-P5x cells, with rucaparib 20 µM, 100% = cells with rucaparib alone) is 99.2% (active); in assay [7] (at 0.0781 µM, OCI-P5x cells, without rucaparib) it was 108% (inactive); in assay [7] (at 0.313 µM, OCI-C5x cells, with rucaparib 10 µM, 100% = cells with rucaparib alone), 116% (inactive); in assay [7] (at 0.313 µM, OCI-C5x cells, without rucaparib), 111% (inactive); in assay [7] (at 0.313 µM, OCI-P5x cells, with rucaparib 20 µM, 100% = cells with rucaparib alone) it was 106% (inactive); in assay [7] (at 0.313 µM, OCI-P5x cells, without rucaparib), 109% (inactive). Further, the viability in assay [7] (at 1.25 µM, OCI-C5x cells, with rucaparib 10 µM, 100% = cells with rucaparib alone) is 117% (inactive); in assay [7] (at 1.25 µM, OCI-C5x cells, without rucaparib) it was 123% (inactive); in assay [7] (at 1.25 µM, OCI-P5x cells, with rucaparib 20 µM, 100% = cells with rucaparib alone), 99.2% (active); in assay [7] (at 1.25 µM, OCI-P5x cells, without rucaparib) it was 105% (inactive); in assay [7] (at 5 µM, OCI-C5x cells, with rucaparib 10 µM, 100% = cells with rucaparib alone), 127% (inactive); in assay [7] (at 5 µM, OCI-C5x cells, without rucaparib) it was 122% (inactive). The viability in assay [7] (at 5 µM, OCI-P5x cells, with rucaparib 20 µM, 100% = cells with rucaparib alone) is 95.9% (active); in assay [7] (at 5 µM, OCI-P5x cells, without rucaparib), 99.8% (active).
Take `CC(C)n1cnc2c(NCCCCCCNC(=O)OC(C)(C)C)nc(NCCO)nc21`: in assay [8], the parasite load remaining is 47.6% (inactive) and the viability came out at 102%. Moreover, in assay [1], the AC50 is 23.5 µM (active). The AC50 in assay [6] is 18.6 µM (active).
As for `COc1cc(C(N)=O)ccc1NC(=O)[C@@H]1N[C@@H](CC(C)(C)C)[C@@]2(C(=O)Nc3cc(Cl)ccc32)[C@H]1c1cccc(Cl)c1F`, the AC50 in assay [1] and in assay [6] was 23.5 µM (active) throughout. In assay [3], the IC50 is 16.6 µM (active).
For the compound `CCS(=O)(=O)N1CCC(C(C)n2c(C)c(C(=O)NCc3c(OC)cc(C)[nH]c3=O)c3ccccc32)CC1` (centres undefined), the compound was classed as inactive in assay [1], in assay [6] and in assay [3].
`N#Cc1cccnc1N1CCN(C(=O)c2cccc(Cc3n[nH]c(=O)c4ccccc34)c2)CC1`: the AC50 in assay [1] was 0.059 µM (active). In addition, the compound was called inactive in assay [3].

Source of the values: PubChem BioAssay.
